Counter-ions that a name gives are not always drawn.
Each compound was assayed on Saccharomyces cerevisiae BY4741 SeMeCo community (assay: z-score of subpopulation abundance vs DMSO median, subpopulation auxotrophic for HL; higher = larger share of this subpopulation than in DMSO controls). Conditions: 10 µM; 24 h; SM minimal medium; subpopulation (auxotrophy): HL.
Protocol: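 Fluorescent four-plasmid SeMeCo (self-establishing metabolically cooperating S. cerevisiae BY4741 community; plasmids pH-mRuby2, pL-mWasabi, pU-eCFP, pM-TagRFP657) was grown 24 h in minimal SM medium with each Selleck FDA-approved drug at 10 µM in 384-well plates. Cells were fixed and imaged by high-content confocal microscopy. For each auxotrophic subpopulation (and the prototroph), a z-score gives the deviation from the DMSO vehicle-control population median.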
For Nc1ccncc1 [4-Aminopyridine], the “z-score of subpopulation abundance” value was 0.38. O=c1[nH]c2ccccc2n1CCCN1CCC(n2c(=O)[nH]c3cc(Cl)ccc32)CC1 [Domperidone] was tested, and the “z-score of subpopulation abundance” value was 0.19. For COc1ccc2[nH]cc(CCN)c2c1 [5-Methoxytryptamine], the “z-score of subpopulation abundance” value was -0.31. For N#Cc1nn(-c2c(Cl)cc(C(F)(F)F)cc2Cl)c(N)c1[S+]([O-])C(F)(F)F (centres undefined) [Fipronil], the “z-score of subpopulation abundance” value was 0.71. With C=CC[C@]1(O)CC[C@H]2[C@@H]3CCC4=CC(=O)CCC4=C3C=C[C@@]21C [Altrenogest] the “z-score of subpopulation abundance” value was 0.59. CN1[C@@H]2C[C@@H](OC(=O)[C@H](CO)c3ccccc3)C[C@H]1[C@@H]1O[C@@H]12 [Scopolamine HBr trihydrate] was tested, and the “z-score of subpopulation abundance” value was -0.72. In the case of Oc1cccc2cccnc12 [8-Hydroxyquinoline], the “z-score of subpopulation abundance” value is reported as 0.63. For C[N+]12CCC(CC1)C(OC(=O)C(O)(c1ccccc1)c1ccccc1)C2 (centres undefined) [Clidinium Bromide], the “z-score of subpopulation abundance” value was -0.33. Oc1cc(Cl)ccc1Oc1ccc(Cl)cc1Cl [Triclosan] was tested, and the “z-score of subpopulation abundance” value was -0.78. With O=[N+]([O-])C(Br)(CO)CO [Bronopol] the “z-score of subpopulation abundance” value was -1.08. In the case of Cc1cc(O)ccc1Cl [Chlorocresol], the “z-score of subpopulation abundance” value is reported as -0.86. In the case of CC[C@@H](C(N)=O)N1CCCC1=O [Levetiracetam], the “z-score of subpopulation abundance” value is reported as -1.01. In the case of C[N+]1(C)[C@@H]2C[C@@H](OC(=O)[C@H](CO)c3ccccc3)C[C@H]1[C@@H]1O[C@@H]12 [Methscopolamine], the “z-score of subpopulation abundance” value is reported as -0.05. With CN1[C@@H]2CC[C@H]1C[C@@H](OC(=O)C(CO)c1ccccc1)C2 (some centres undefined) [Atropine sulfate monohydrate] the “z-score of subpopulation abundance” value was -0.69. NCCc1c[nH]c2ccc(O)cc12 [Serotonin HCl] was tested, and the “z-score of subpopulation abundance” value was -0.74. For COC(=O)C1=CCCN(C)C1 [Arecoline HBr], the “z-score of subpopulation abundance” value was 0.21. With CC[C@@]1(O)C(=O)OCc2c1cc1n(c2=O)Cc2cc3ccccc3nc2-1 [Camptothecin] the “z-score of subpopulation abundance” value was -0.59. In the case of CCOC(=O)Nc1ccc(NCc2ccc(F)cc2)cc1N [Retigabine 2HCl], the “z-score of subpopulation abundance” value is reported as 1.24. For CN(C)[C@@H]1C(=O)C(C(N)=O)=C(O)[C@@]2(O)C(=O)C3=C(O)c4c(O)cccc4[C@@](C)(O)[C@H]3[C@H](O)[C@@H]12 [Oxytetracycline (Terramycin)], the “z-score of subpopulation abundance” value was 0.77. With COc1cc2c(cc1OC)C1CC(=O)C(CC(C)C)CN1CC2 (centres undefined) [Tetrabenazine (Xenazine)] the “z-score of subpopulation abundance” value was 0.31. For C#C[C@]1(O)C=C[C@H]2[C@@H]3CCC4=CC(=O)CC[C@@H]4[C@H]3CC[C@@]21CC [Gestodene], the “z-score of subpopulation abundance” value was 0.13. In the case of CN(C)[C@@H]1C(=O)C(C(N)=O)=C(O)[C@@]2(O)C(=O)C3=C(O)c4c(O)cccc4[C@@](C)(O)[C@H]3[C@H](O)[C@@H]12 [Oxytetracycline Dihydrate], the “z-score of subpopulation abundance” value is reported as 0.03. With CC[C@H]1CN2CC[C@]3(C(=O)Nc4ccccc43)[C@@H]2C[C@@H]1/C(=C\OC)C(=O)OC [Rhynchophylline] the “z-score of subpopulation abundance” value was 0.04. CN(C)[C@@H]1C(=O)C(C(N)=O)=C(O)[C@@]2(O)C(=O)C3=C(O)c4c(O)ccc(Cl)c4[C@@](C)(O)[C@H]3C[C@@H]12 [Chlortetracycline HCl] was tested, and the “z-score of subpopulation abundance” value was 0.38. In the case of Cc1cc(C(C#N)c2ccc(Cl)cc2)c(Cl)cc1NC(=O)c1cc(I)cc(I)c1O (centres undefined) [Closantel], the “z-score of subpopulation abundance” value is reported as 0.7. With CCN(CC)CCOC(=O)C(O)(c1ccccc1)c1ccccc1 [Benactyzine hydrochloride] the “z-score of subpopulation abundance” value was -0.47. Cn1cc(C2=C(c3cn(C4CCN(Cc5ccccn5)CC4)c4ccccc34)C(=O)NC2=O)c2ccccc21 was tested, and the “z-score of subpopulation abundance” value was -1.11. With CN[C@@H]1[C@@H](O)[C@@H](O[C@@H]2[C@@H](O)[C@H](O[C@H]3O[C@H](CN)CC[C@H]3N)[C@@H](N)C[C@H]2N)OC[C@]1(C)O.CN[C@@H]1[C@@H](O)[C@@H](O[C@@H]2[C@@H](O)[C@H](O[C@H]3O[C@H]([C@@H](C)N)CC[C@H]3N)[C@@H](N)C[C@H]2N)OC[C@]1(C)O.CN[C@@H]1[C@@H](O)[C@@H](O[C@@H]2[C@@H](O)[C@H](O[C@H]3O[C@H]([C@@H](C)NC)CC[C@H]3N)[C@@H](N)C[C@H]2N)OC[C@]1(C)O [Gentamicin Sulfate] the “z-score of subpopulation abundance” value was -1.11. In the case of CC(C)N(CCC(C(N)=O)(c1ccccc1)c1ccccn1)C(C)C (centres undefined) [Disopyramide], the “z-score of subpopulation abundance” value is reported as 2.14. O=C(O[C@H]1C[C@H]2CC[C@@H](C1)[N+]21CCCC1)C(O)(c1ccccc1)c1ccccc1 [Trospium chloride] was tested, and the “z-score of subpopulation abundance” value was -0.4. With COc1ccc(C(CN(C)C)C2(O)CCCCC2)cc1 (centres undefined) [Venlafaxine] the “z-score of subpopulation abundance” value was -1.14. For COc1ccc(C(CN(C)C)C2(O)CCCCC2)cc1 (centres undefined) [Venlafaxine HCl], the “z-score of subpopulation abundance” value was 1.07. In the case of CC[N+](C)(CC)CCOC(=O)C(O)(c1ccccc1)c1ccccc1 [Methylbenactyzine Bromide], the “z-score of subpopulation abundance” value is reported as -0.61. In the case of CN(C)C(=O)Oc1cccc([N+](C)(C)C)c1 [Neostigmine Bromide], the “z-score of subpopulation abundance” value is reported as -0.44.
